Assay results reported in PubChem BioAssay (Tox21).
Records with an inconclusive call do not appear. Active and inactive are the calls of the source. Calls come from the whole dose curve; as a rule, active = well fitted curve in the direction sought with a large enough effect in the repeat runs; inconclusive = weak or mixed curves; inactive = no such curve, though single readings can be large; an effect the other way counts as inactive or inconclusive.

Tests used:
[1] = Caspase-3/7 induction in HepG2 cells by small molecules, qHTS assay (AID 1346978); note: nearly all actives have a fitted effect of over 15% in size; note: potency is the fitted concentration of half-maximal effect
In short: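 Wild-type HepG2 cells, 2,000/well, settled 5 hr at 37 C and 5% CO2, then compound-treated for 17 hr; caspase-3/7 activity read by luminescent Caspase-Glo 3/7 after 30 min at room temperature.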

[2] = Caspase-3/7 induction in CHO-K1 cells by small molecules, qHTS cell viability counter screen (AID 1346979); note: nearly all actives have a fitted effect of over 35% in size; note: potency is the fitted concentration of half-maximal effect
In short: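 CellTiter-Fluor viability check, qHTS format: wild-type CHO-K1, 16hr compound treatment, 1hr reagent incubation, fluorescence read.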

[3] = Caspase-3/7 induction in CHO-K1 cells by small molecules, qHTS assay (AID 1346980); note: nearly all actives have a fitted effect of over 15% in size
In short: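 Wild-type CHO-K1 cells exposed to compounds for 17hr at 37 C, 5% CO2. Caspase-3/7 activity then measured by Caspase-Glo 3/7 luminescence after 30min at room temperature.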

[4] = Caspase-3/7 induction in HepG2 cells by small molecules, qHTS cell viability counter screen (AID 1346981); note: nearly all actives have a fitted effect of over 30% in size; note: potency is the fitted concentration of half-maximal effect
In short: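 Wild-type HepG2 cells, 2,000/well, settled 5 hr at 37 C, 5% CO2 before compound addition. Viability read by CellTiter-Fluor fluorescence, reagent added after 16 hr compound exposure, then 1 hr at 37C, in the same wells as the caspase read.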

[5] = target: Nuclear receptor subfamily 1 group I member 2 (Homo sapiens) (UniProt O75469); test: Human pregnane X receptor (PXR) small molecule agonists, qHTS assay (AID 1346982); note: nearly all actives have a fitted effect of over 35% in size; note: potency is the fitted concentration of half-maximal effect
In short: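 PXR-Luc HepG2 reporter cells (CYP3A4-driven luciferase) in 5% charcoal-stripped FBS medium, plated 5 h before compound addition, then treated 24 h at 37C. Luciferase read by ONE-Glo luminescence after 30 min at room temperature.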

[6] = target: Cytochrome P450 2D6 (Homo sapiens) (UniProt P10635); test: Cytochrome P450 Family 2 Subfamily D Member 6 (CYP2D6) small molecule antagonists: luciferase reporter qHTS assay (AID 1671196); note: nearly all actives have a fitted effect of over 50% in size; note: potency is the fitted concentration of half-maximal effect
In short: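 Cell-free P450-Glo system: CYP2D6 with proluciferin substrate was pre-incubated with compound for 10 min, then reacted with NADPH regeneration for 1 h at room temperature. Luciferin product was detected after 20 min, and data were reported as relative luminescence units.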

[7] = target: Cytochrome P450 2C19 (Homo sapiens) (UniProt P33261); test: Cytochrome P450 Family 2 Subfamily C Member 19 (CYP2C19) small molecule antagonists: luciferase reporter qHTS assay (AID 1671197); note: nearly all actives have a fitted effect of over 65% in size; note: potency is the fitted concentration of half-maximal effect
In short: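 Quantitative high-throughput screen of the Tox21 library using CYP2C19 with proluciferin substrate. Reaction: NADPH regeneration, 37C, 1 h, after 10 min compound preincubation at room temperature. Readout: luminescence.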

[8] = target: Cytochrome P450 2C9 (Homo sapiens) (UniProt P11712); test: Cytochrome P450 Family 2 Subfamily C Member 9 (CYP2C9) small molecule antagonists: luciferase reporter qHTS assay (AID 1671198); note: nearly all actives have a fitted effect of over 50% in size; note: potency is the fitted concentration of half-maximal effect
In short: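 P450-Glo proluciferin substrate with CYP2C9 enzyme; 10 min RT preincubation, then NADPH regeneration 1 h at 37C; luciferin detection reagent 20 min RT, luminescence in relative luminescence units.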

[9] = target: Cytochrome P450 1A2 (Homo sapiens) (UniProt P05177); test: Cytochrome P450 Family 1 Subfamily A Member 2 (CYP1A2) small molecule antagonists: luciferase reporter qHTS assay (AID 1671199); note: nearly all actives have a fitted effect of over 50% in size; note: potency is the fitted concentration of half-maximal effect
In short: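 P450-Glo CYP1A2 enzyme–proluciferin substrate mix with compound 10 min at room temperature, then NADPH regeneration 1 h at room temperature. Luciferin detection reagent added, luminescence read after 20 min; furafylline positive control.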

[10] = target: Voltage-gated inwardly rectifying potassium channel KCNH2 (Homo sapiens) (UniProt Q12809); test: Human Ether-a-go-go-Related Gene (hERG) channel small molecule antagonists: fluorescence cell-based qHTS assay (AID 1671200); note: nearly all actives have a fitted effect of over 50% in size; note: potency is the fitted concentration of half-maximal effect
In short: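 Kinetic two-minute fluorescence traces, sampled at 1 s, were collected following thallium stimulus of U2OS cells (1000 per well) that had been cultured overnight at 37 C and loaded with FluxOR II.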

[11] = target: Nuclear receptor subfamily 1 group I member 2 (Homo sapiens) (UniProt O75469); test: Human pregnane X receptor (PXR) activation by small molecules, qHTS assay (AID 1346985); note: nearly all actives have a fitted effect of over 40% in size
In short: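 DPX-2 cells (HepG2 co-transfected with a PXR response element and a CYP3A4-promoter luciferase construct) were seeded at 2,000 per well, rested 5 hr at 37C, then exposed to DMSO-dissolved compounds for 24 hr. Activation was read as luciferase luminescence.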

[12] = target: Cytochrome P450 3A4 (Homo sapiens) (UniProt P08684); test: Cytochrome P450 Family 3 Subfamily A Member 4 (CYP3A4) small molecule antagonists: luciferase reporter qHTS assay (AID 1671201); note: nearly all actives have a fitted effect of over 50% in size; note: potency is the fitted concentration of half-maximal effect
In short: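 Proluciferin-to-luciferin conversion by CYP3A4, NADPH-regenerated, 1 h RT; luminescence read as RLU. Ketoconazole as control.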

[13] = target: Nuclear receptor subfamily 1 group I member 2 (Homo sapiens) (UniProt O75469); test: CYP3A4 induction through human pregnane X receptor (PXR) by small molecules, qHTS assay (AID 1346984); note: nearly all actives have a fitted effect of over 40% in size
In short: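 DPX-2 HepG2 cells carrying a PXR response element and CYP3A4-promoter luciferase construct, treated with compounds 24 hr at 37C. Then P450-Glo CYP3A4 Luciferin-IPA substrate (3uM final) for 3 hr at 37C, One-Glo added, luminescence read.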

[14] = target: Nuclear receptor subfamily 1 group I member 2 (Rattus norvegicus) (UniProt Q9R1A7); test: Rat pregnane X receptor (rPXR) activation by small molecules, qHTS assay (AID 1346983); details: rPXR luciferase reporter cells, One-Glo luminescence, 24 h; max activation: active compounds read high; note: nearly all actives have a fitted effect of over 20% in size
In short: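 Cell-based rPXR activation assay: rPXR cells, 2,000 per well, rested 5hr at 37 C, then exposed to compounds in DMSO for 24 hr at 37 C. Luciferase activity read by One-Glo luminescence after 30 min at room temperature.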
% is set by controls: 0 for no effect and ±100 for the full control effect.

Sequence of Voltage-gated inwardly rectifying potassium channel KCNH2 (Homo sapiens) (Q12809 whole entry, looked up): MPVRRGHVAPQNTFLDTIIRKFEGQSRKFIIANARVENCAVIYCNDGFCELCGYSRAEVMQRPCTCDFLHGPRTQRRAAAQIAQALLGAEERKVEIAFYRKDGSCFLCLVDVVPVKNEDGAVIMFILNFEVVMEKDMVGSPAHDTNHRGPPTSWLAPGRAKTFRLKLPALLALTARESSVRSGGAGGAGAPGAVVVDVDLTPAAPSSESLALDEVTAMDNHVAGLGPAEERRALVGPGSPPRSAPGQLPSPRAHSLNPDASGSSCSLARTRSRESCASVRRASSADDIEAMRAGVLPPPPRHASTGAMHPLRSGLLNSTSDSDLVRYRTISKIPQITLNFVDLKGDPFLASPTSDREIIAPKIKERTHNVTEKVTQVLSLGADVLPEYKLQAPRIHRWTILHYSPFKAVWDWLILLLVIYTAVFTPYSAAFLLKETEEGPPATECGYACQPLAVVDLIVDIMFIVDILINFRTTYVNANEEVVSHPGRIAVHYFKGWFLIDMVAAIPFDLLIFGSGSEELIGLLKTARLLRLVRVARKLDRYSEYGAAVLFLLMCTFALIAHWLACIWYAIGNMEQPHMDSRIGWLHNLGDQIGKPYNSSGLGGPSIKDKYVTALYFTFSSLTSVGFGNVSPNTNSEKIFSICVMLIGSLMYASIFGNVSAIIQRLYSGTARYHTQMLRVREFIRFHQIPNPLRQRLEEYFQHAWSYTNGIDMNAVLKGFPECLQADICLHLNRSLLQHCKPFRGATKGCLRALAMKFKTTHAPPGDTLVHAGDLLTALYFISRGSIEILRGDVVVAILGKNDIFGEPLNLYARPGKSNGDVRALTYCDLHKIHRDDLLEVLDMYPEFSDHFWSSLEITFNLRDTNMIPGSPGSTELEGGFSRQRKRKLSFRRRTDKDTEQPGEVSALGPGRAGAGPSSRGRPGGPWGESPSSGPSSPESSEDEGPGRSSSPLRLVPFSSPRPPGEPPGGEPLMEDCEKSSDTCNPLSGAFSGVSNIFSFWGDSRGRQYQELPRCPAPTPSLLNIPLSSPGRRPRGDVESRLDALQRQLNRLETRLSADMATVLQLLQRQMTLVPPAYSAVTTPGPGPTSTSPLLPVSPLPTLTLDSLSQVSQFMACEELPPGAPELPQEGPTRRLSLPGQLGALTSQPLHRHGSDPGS
Sequence of Nuclear receptor subfamily 1 group I member 2 (Homo sapiens) (O75469 whole entry, looked up): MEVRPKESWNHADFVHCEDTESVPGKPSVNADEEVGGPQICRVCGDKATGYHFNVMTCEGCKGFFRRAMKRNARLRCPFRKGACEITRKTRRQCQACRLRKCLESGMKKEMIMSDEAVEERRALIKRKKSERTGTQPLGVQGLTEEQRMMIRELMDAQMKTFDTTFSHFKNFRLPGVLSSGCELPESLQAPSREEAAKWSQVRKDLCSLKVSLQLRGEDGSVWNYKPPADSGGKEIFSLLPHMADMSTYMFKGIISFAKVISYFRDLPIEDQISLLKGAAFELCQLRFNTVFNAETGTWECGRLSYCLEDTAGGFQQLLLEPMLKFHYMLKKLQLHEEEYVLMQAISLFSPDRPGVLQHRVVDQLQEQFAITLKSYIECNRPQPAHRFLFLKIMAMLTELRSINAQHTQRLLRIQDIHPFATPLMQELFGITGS
Sequence of Cytochrome P450 1A2 (Homo sapiens) (P05177 whole entry, looked up): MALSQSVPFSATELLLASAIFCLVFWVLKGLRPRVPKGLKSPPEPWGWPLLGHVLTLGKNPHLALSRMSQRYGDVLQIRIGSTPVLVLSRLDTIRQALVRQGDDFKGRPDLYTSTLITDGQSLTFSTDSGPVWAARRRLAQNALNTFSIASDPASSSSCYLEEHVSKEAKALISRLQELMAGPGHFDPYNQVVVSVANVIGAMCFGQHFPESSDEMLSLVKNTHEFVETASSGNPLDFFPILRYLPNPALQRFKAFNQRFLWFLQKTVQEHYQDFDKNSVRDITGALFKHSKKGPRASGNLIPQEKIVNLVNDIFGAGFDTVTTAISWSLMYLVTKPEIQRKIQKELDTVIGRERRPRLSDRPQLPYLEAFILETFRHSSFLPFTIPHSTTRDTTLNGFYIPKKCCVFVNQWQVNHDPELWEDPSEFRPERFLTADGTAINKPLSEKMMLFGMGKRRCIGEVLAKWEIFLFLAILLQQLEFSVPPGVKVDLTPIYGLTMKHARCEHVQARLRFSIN
Sequence of Cytochrome P450 3A4 (Homo sapiens) (P08684 whole entry, looked up): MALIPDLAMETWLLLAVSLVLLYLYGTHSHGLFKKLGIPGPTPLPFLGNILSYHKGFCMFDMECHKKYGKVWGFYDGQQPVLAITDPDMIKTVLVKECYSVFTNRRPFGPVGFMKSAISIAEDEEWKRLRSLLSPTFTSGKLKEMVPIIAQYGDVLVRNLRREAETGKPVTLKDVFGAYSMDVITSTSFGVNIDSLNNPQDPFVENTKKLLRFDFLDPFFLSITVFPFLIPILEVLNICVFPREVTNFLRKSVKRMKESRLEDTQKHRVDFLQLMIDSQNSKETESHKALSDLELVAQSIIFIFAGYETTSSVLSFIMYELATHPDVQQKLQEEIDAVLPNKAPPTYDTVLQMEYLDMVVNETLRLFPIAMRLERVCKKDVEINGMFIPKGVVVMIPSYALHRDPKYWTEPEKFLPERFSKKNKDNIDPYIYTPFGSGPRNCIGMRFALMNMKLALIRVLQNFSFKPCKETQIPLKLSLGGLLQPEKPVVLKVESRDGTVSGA
Sequence of Cytochrome P450 2D6 (Homo sapiens) (P10635 whole entry, looked up): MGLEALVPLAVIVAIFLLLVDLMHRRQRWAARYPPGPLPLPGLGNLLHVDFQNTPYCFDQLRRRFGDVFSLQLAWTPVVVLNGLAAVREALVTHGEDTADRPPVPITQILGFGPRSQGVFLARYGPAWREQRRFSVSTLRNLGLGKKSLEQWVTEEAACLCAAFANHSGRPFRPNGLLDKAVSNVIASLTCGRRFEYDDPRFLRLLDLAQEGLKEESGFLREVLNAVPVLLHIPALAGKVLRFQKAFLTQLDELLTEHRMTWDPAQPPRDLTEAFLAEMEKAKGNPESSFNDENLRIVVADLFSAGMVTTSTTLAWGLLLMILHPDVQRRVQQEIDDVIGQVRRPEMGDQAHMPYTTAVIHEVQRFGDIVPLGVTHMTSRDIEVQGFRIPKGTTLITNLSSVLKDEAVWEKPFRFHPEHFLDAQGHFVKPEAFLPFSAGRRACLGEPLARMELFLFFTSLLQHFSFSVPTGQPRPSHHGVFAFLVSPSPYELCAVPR
Sequence of Cytochrome P450 2C9 (Homo sapiens) (P11712 whole entry, looked up): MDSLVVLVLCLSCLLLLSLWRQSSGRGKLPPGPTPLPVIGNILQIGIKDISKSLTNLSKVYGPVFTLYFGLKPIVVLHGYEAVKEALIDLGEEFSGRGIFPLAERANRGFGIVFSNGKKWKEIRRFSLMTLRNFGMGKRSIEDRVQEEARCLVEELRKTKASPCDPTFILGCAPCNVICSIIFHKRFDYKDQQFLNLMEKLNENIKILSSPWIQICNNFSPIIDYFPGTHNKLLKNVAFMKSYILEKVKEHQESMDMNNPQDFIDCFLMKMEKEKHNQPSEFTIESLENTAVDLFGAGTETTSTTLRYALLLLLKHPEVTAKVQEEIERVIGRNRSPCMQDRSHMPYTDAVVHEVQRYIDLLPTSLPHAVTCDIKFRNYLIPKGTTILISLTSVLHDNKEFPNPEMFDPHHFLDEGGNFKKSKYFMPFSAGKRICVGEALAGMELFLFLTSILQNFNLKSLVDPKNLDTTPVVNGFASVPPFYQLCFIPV
Sequence of Cytochrome P450 2C19 (Homo sapiens) (P33261 whole entry, looked up): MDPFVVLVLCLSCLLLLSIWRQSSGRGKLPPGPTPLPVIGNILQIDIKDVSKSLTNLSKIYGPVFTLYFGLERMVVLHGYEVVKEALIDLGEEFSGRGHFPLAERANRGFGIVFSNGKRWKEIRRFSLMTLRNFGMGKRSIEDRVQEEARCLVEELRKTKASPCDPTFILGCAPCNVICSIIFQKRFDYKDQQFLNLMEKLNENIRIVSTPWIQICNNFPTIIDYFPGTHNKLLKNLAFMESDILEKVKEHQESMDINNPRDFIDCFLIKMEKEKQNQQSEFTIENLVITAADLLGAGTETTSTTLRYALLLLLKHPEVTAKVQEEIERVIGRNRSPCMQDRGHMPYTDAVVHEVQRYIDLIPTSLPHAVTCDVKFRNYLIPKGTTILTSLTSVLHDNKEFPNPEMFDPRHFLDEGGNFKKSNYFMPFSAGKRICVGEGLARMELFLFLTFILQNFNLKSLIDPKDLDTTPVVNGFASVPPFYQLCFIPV
Sequence of Nuclear receptor subfamily 1 group I member 2 (Rattus norvegicus) (Q9R1A7 whole entry, looked up): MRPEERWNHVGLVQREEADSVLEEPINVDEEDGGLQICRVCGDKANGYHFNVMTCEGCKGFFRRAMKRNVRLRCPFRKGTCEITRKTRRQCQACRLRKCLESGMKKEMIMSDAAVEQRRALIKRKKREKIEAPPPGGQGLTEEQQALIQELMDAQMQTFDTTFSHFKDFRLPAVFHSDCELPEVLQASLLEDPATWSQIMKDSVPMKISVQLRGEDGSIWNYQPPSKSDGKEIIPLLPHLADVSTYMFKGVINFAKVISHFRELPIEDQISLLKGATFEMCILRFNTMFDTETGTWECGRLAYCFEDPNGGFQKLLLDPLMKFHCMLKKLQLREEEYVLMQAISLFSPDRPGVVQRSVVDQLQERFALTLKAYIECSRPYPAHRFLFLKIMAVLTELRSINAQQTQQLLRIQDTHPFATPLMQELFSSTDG

CCCCCCCCSCCO
active: Potency [7] 20 µM | Potency [8] 44.8 µM | Potency [9] 39.9 µM
inactive: Potency [1] | Potency [2] | outcome [3] | Potency [4] | Potency [5] | Potency [6] | Potency [10]

CO[C@@]12[C@H](COC(N)=O)C3=C(C(=O)C(C)=C(N)C3=O)N1C[C@@H]1N[C@@H]12
active: Potency [1] 11.9 µM | Potency [2] 13.3 µM | Potency [4] 11.9 µM | Potency [9] 30.9 µM
inactive: outcome [3] | Potency [5] | Potency [11] | Potency [7] | Potency [10]

O=C(CCCN1CCN(c2ccc(F)cc2)CC1)NC1c2ccccc2CSc2ccccc21 (centres undefined)
inactive: Potency [1] | Potency [2] | outcome [3] | Potency [4] | Potency [5] | Potency [9]
active: Potency [6] 9.77 µM | Potency [7] 4.36 µM | Potency [8] 6.92 µM | Potency [10] 1.9 µM

CNC(=O)N(c1ccccc1)c1ccccc1
active: Potency [2] 43.5 µM | Potency [5] 48.8 µM | Potency [6] 35.7 µM | Potency [9] 40.1 µM
inactive: Potency [1] | outcome [3] | Potency [4] | Potency [7] | Potency [8] | Potency [10] | Potency [12]

CO[C@H]1O[C@H](CO)[C@@H](O)[C@H](O)[C@H]1O
inactive: Potency [1] | Potency [2] | outcome [3] | Potency [4] | Potency [5] | Potency [6] | Potency [7] | Potency [8] | Potency [9] | Potency [10] | Potency [12]

CCCC1C(CC)=CC(CC)=CN1c1ccccc1 (centres undefined)
active: Potency [5] 24.3 µM | Potency [6] 20 µM | Potency [7] 2 µM | Potency [8] 17.8 µM | Potency [9] 11.2 µM
inactive: Potency [1] | Potency [2] | outcome [3] | Potency [4]

CC1CC(=O)NN=C1c1ccc(NCC(C)(C)NCC(O)COc2cc(Cl)ccc2C#N)cc1 (centres undefined)
inactive: Potency [1] | Potency [2] | outcome [3] | Potency [4] | Potency [9]
active: Potency [5] 26.6 µM | Potency [6] 5.49 µM | Potency [7] 13.8 µM | Potency [8] 12.3 µM

CC(=O)OCC(=O)[C@H]1CC[C@H]2[C@@H]3CCC4=CC(=O)CC[C@]4(C)[C@H]3CC[C@]12C
inactive: Potency [1] | Potency [2] | outcome [3] | Potency [4] | Potency [5] | Potency [13] | Potency [11] | Potency [9] | Potency [10]
active: Potency [7] 9.77 µM | Potency [8] 7.76 µM

Cc1nc2ccccn2c(=O)c1CCN1CCC(C(=O)c2ccc(F)cc2)CC1
inactive: Potency [1] | Potency [2] | outcome [3] | Potency [4] | Potency [5] | Potency [7] | Potency [8] | Potency [9]
active: Potency [6] 4.36 µM | Potency [10] 9.52 µM

C[N+]1(C)CCC(=C(c2ccccc2)c2ccccc2)CC1
inactive: Potency [1] | Potency [2] | outcome [3] | Potency [4] | Potency [5] | Potency [13] | Potency [11] | Potency [7] | Potency [8] | Potency [9] | Potency [12]
active: Potency [6] 12.3 µM | Potency [10] 8.49 µM

COC(=O)[C@@H]1CC2=CC(=O)CC[C@]2(C)[C@@]23O[C@@H]2C[C@@]2(C)[C@@H](CC[C@@]24CCC(=O)O4)[C@H]13
inactive: Potency [1] | Potency [2] | outcome [3] | Potency [4] | Potency [5] | max activation [14] -1.51% | Potency [13] | Potency [11] | Potency [8] | Potency [9] | Potency [10] | Potency [12]

O=C(O)Cc1ccc(-c2ccccc2)cc1
inactive: Potency [1] | Potency [2] | outcome [3] | Potency [4] | Potency [5] | Potency [13] | Potency [11] | Potency [6] | Potency [9] | Potency [10] | Potency [12]

COc1ccccc1N=Nc1c(S(=O)(=O)O)cc2cc(S(=O)(=O)O)cc(NC(C)=O)c2c1O
inactive: Potency [1] | outcome [3] | Potency [5] | Potency [10]
active: Potency [2] 25.7 µM | Potency [4] 25.7 µM | Potency [6] 33.5 µM | Potency [7] 29.8 µM | Potency [8] 33.5 µM | Potency [9] 33.5 µM | Potency [12] 33.5 µM

CCc1cccc(N(C)C(N)=Nc2cccc3ccccc23)c1
inactive: Potency [1] | Potency [2] | outcome [3] | Potency [4]

CCCCN(CCCC)CCCOC(=O)c1ccc(N)cc1
active: Potency [6] 0.0219 µM | Potency [10] 9.52 µM
inactive: Potency [1] | Potency [2] | outcome [3] | Potency [4] | Potency [5] | Potency [13] | Potency [11] | Potency [8] | Potency [9] | Potency [12]

Nc1nccs1
active: Potency [6] 31.7 µM
inactive: Potency [1] | Potency [2] | outcome [3] | Potency [4] | Potency [5] | Potency [13] | Potency [11] | Potency [7] | Potency [8] | Potency [9] | Potency [10] | Potency [12]

OCCSc1ccccc1
inactive: Potency [1] | Potency [2] | outcome [3] | Potency [4] | Potency [5] | Potency [6] | Potency [7] | Potency [8] | Potency [10] | Potency [12]
active: Potency [9] 39.9 µM

COc1cc2[nH]c(=O)[nH]c(=O)c2cc1OC
inactive: Potency [1] | Potency [2] | outcome [3] | Potency [4] | Potency [5] | Potency [13] | Potency [11] | Potency [6] | Potency [7] | Potency [8] | Potency [10]

CCOC(=O)OCC
active: Potency [6] 23.3 µM | Potency [9] 41.5 µM
inactive: Potency [1] | Potency [2] | outcome [3] | Potency [4] | Potency [5] | Potency [7] | Potency [8] | Potency [10]
